High-throughput results (PubChem)
KLK7 zymogen act = activators of human kallikrein-7 zymogen; P49862; purified proKLK7, EDANS-DABCYL substrate fluorescence; 100% is mature enzyme control, 0% vehicle; activation, % at 7 µM; hit rate 0.9% among 370,000; AID 652039;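 active = activation above the mean of all tested compounds plus 3 SD, computed per campaign excluding outliers beyond control limits, cut at about 13% in these data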
Target sequence (P49862 whole entry, looked up): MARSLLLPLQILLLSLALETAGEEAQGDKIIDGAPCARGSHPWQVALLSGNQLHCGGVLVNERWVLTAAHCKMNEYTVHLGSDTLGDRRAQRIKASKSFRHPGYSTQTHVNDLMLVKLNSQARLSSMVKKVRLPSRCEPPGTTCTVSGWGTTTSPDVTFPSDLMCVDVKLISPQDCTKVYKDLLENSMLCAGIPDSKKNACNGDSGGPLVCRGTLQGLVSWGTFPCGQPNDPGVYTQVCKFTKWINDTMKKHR
JMJD2C inh = human JMJD2C demethylase inhibition. Q9H3R0. GST-JMJD2C(1-420) H3K9me3 demethylation, DELFIA europium. inhibition, % at 2.35 µM. AID 2099. hit rate 0.069% among 330,000;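 active = more than half of a compound's replicate wells show inhibition beyond 50%, single wells judged on their own value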;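 note: signal counts dimethyl H3K9 product captured on neutravidin plate; 0% = median of DMSO wells and 100% = 0.3 times that DMSO median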
Target sequence (Q9H3R0 1-420 limits assumed): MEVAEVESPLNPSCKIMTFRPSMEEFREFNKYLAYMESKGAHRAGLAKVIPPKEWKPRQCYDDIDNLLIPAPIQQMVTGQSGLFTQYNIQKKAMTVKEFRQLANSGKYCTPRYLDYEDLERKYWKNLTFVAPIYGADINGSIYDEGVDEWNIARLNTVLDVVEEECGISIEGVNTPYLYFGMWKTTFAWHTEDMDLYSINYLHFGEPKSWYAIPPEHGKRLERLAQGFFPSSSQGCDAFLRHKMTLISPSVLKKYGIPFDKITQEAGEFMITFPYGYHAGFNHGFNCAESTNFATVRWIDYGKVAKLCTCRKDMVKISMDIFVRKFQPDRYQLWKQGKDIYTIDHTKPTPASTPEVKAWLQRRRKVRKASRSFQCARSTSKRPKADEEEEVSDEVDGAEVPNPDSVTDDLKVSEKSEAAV
Rev-erbA mod = modulators of human Rev-erb alpha DNA binding; P20393; activity, % at 10 µM; hit rate 0.79% among 370,000; Rev-erbα–FITC-DNA binding, fluorescence polarization, 90 min;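 active = activity above about 14%, limit read from the data; passing the limit was not always enough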;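 note: 0% = DMSO wells with 35 nM protein and 100% = DMSO wells with 750 nM protein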
PP5 inh = blocks human protein phosphatase 5 activity | P53041 | purified PP5c, OMFP substrate fluorescence | inhibition, % at 6.7 µM | hit rate 0.18% among 320,000 | AID 1987;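 active = inhibition above the campaign's mean inhibition across all tested compounds plus 3 SD, cut at about 9.5% in these data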;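 note: 0% = DMSO only and 100% = 100 µM cantharidin control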
PP1 counter = counter-screen for PP5 inhibitors: inhibitors of human PP1-alpha; purified PP1alpha, OMFP fluorescence; inhibition, % at 6.7 µM; P62136; hit rate 0.9% among 320,000;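 active = inhibition above the mean inhibition of all tested compounds plus 3 SD, computed separately for each screening campaign, cut at about 15% in these data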
PG9 binder = small molecules binding HIV-1 gp120 antibody PG9 | TR-FRET gp120-PG9 antibody binding | inhibition, % at 6.7 µM | hit rate 0.43% among 360,000; in the data active = inhibition above about 8.5%
* hit, by the source's call; . = no result given; ! = not confirmed by another sample. Only some compounds are listed: those with a hit (about 2.8% of all), similar ones and a draw of the others.

SMILES	KLK7 zymogen act	JMJD2C inh	Rev-erbA mod	PP5 inh	PP1 counter	PG9 binder
COC(=O)C1=CN(C(C)C)C=C(C(=O)OC)C1c1cc(Br)c(OC)c(OC)c1	-7.1	.	-2.8	1.3	0.6	0.3
CCCCC1=CC2=C(c3ccco3)C(=O)C(C)(OC(=O)c3ccc(OC)cc3)C(=O)C2=CN1Cc1ccco1 (stereo not drawn)	.	-8.4	.	1.7	16.1*	.
O=C(O)c1cc(-c2cc(C(=O)O)c3ccccc3n2)nc2ccccc12	.	2.4	.	-0.8	-4.5	.
C[C@@H](NC(=O)Cn1cnc2c(OCc3ccccc3)ncnc21)c1cccc2ccccc12	-0.7	58.7*	-4.3	.	.	1.8
COc1cc(NC(C)CCCN)c2ncccc2c1 (stereo not drawn)	2.0	-9.7	-4.2	4.9	16.2*	-2.4
COC(=O)c1ccc(NC2CC(=O)N(c3ccccc3C)C2=O)cc1 (stereo not drawn)	0.8	-41.8	4.0	0.8	0.1	0.7
Cc1cccnc1NC(=S)NC(=O)c1cncc(Br)c1	31.6*	4.3	0.8	3.0	-2.8	0.7
CCCOc1ccccc1-n1sc2c(c1=S)-c1cc(OC)cc3c1N(C(=O)C3=O)C2(C)C	0.3	2.2	1.1	1.5	17.2*	-3.0
COc1ccc2nc(-n3c(O)c(C4=c5ccccc5=NC4=O)[nH]c3=S)sc2c1	-0.7	3.9	-35.8	2.8	15.3*	-2.5
COc1ccc2c(C)c(Cl)c(=O)oc2c1	6.6	10.1	2.7	1.5	-1.2	0.7
CC1(C)CC(=O)C=C(Nc2ccccc2NC(=O)c2ccc(F)cc2F)C1	-0.2	.	3.0	.	.	.
Cc1c(O)cccc1C(=O)N[C@@H](CSc1ccccc1)[C@H](O)CN1C[C@H]2CCCC[C@H]2C[C@H]1C(=O)NC(C)(C)C	0.3	-26.8	6.5	3.1	17.3*!	-1.4
COc1cc([N+](=O)[O-])cc(/C=N/NC(=O)c2ccc(C)nc2)c1O	-0.1	-4.9	11.1	4.8	24.3*	-7.5
N/C(=N\N=C/c1ccc(F)cc1)N/N=C\c1ccc(F)cc1	0.1	-3.5	-4.1	4.7	16.4*	0.2
CCOc1ccc(Nc2oc(-c3ccccc3Cl)nc2C#N)cc1	-2.4	-6.3	-8.5	0.3	17.2*	-0.3
CC(=O)c1cccc(Nc2nc(-c3cccc([N+](=O)[O-])c3)cs2)c1	0.3	0.1	-1.3	1.3	16.1*	2.3
Cc1ccc(C=Nc2ccccc2C(=O)Nc2ccccc2)cc1	-21.1	12.0	11.7	1.9	2.6	-0.9
CCC1=NN2C(=N)/C(=C/c3cc(C)n(Cc4ccccc4)c3C)C(=O)N=C2S1	1.1	0.9	6.1	2.2	15.8*	-2.9
COc1cc(C2C(C#N)=C(N)OC3=C2C(=O)CCC3)c([N+](=O)[O-])cc1OC (stereo not drawn)	25.1*	0.0	5.4	-0.1	1.7	-0.4
CN(C)c1ccc(N=Cc2nc(-c3ccccc3)oc2OC(=O)c2ccccc2)cc1	0.0	76.5*	1.8	-0.4	1.3	-3.2
CCOc1ccc(CCNC(=O)c2cc3sccc3n2Cc2ccccc2)cc1OCC	.	.	3.6	.	.	.
COc1ccc(-c2nsc3c(N4CCCCC4C)ncnc23)cc1 (stereo not drawn)	-0.1	0.8	5.3	-0.7	-4.5	1.3
O=C(NC1CCCC1)C1(C(=O)C2CC2)CC(c2ccccc2C(F)(F)F)=NO1 (stereo not drawn)	0.9	.	4.3	.	.	.
C[C@@H]1ON(C)[C@H]2C[C@H]3c4cc(Br)ccc4CCN3C[C@@H]12	0.0	.	-0.3	.	.	-0.7
COc1ccc(/C=C2\Sc3ccc(C(=O)N4CCCC4)cc3N(C)C2=O)cc1OC	.	52.7*	.	-0.1	-0.7	.
SMILES	KLK7 zymogen act	JMJD2C inh	Rev-erbA mod	PP5 inh	PP1 counter	PG9 binder
Cc1cc(NC(=O)Cn2nc(-c3cccs3)ccc2=O)cc(C)c1Br	-0.8	6.8	6.0	1.5	-3.4	-0.5
COC(=O)c1cc2nc(-c3ccccc3)cc(C)n2n1	5.2	-0.5	-2.6	-0.8	-1.5	0.2
CC(C)c1nc(SCC(=O)N2c3ccccc3CC2C)c2ccccc2n1 (stereo not drawn)	0.0	-4.1	5.8	0.3	3.5	0.5
O=C1C=C(NCc2ccc3c(c2)OCO3)CC(c2ccccc2)C1 (stereo not drawn)	0.5	60.5*	-2.2	1.8	-0.6	0.1
Cc1nc2c(C(=O)NCCC(C)C)c[nH]n2c(=O)c1Cc1ccccc1F	0.1	9.0	-1.1	4.2	15.5*	-1.1
COc1ccc2c3c(cccc13)N(C)N=C2C	-41.1	-1.0	-8.2	8.8	16.6*	-15.9
CC1CN(C(=O)/C=C/c2cccc([N+](=O)[O-])c2)CC(C)O1 (stereo not drawn)	-0.3	-2.8	-2.2	1.3	3.4	-1.3
CCN(CC)C(=O)c1cccc(NC(=O)CCc2nc3sc4c(c3c(=O)[nH]2)CCCC4)c1	0.8	.	-5.8	.	.	-0.5
Cc1cc(O)c(C(=O)/C=C/c2ccc(Cl)cc2)c(=O)o1	-1.0	2.9	6.4	-9.4	17.2*	1.4
O=C1OCCC1Sc1nnc(-c2ccc3c(c2)OCO3)o1 (stereo not drawn)	-1.1	-3.9	-0.7	0.7	-2.0	-1.9
COc1cc(NC(=O)c2cccs2)c(OC)cc1NC(=O)CCC(=O)Nc1ccc2ncccc2c1	67.6*	1.0	-7.7	.	.	-3.0
OC(c1ccccc1)(c1ccccc1)C1CCN(CCCNc2cccc(OC(F)(F)F)c2)CC1	0.2	.	-1.3	.	.	.
Cc1ccc(-c2ccc(/C=C3\SC(N4CCOCC4)=NC3=O)o2)cc1	-1.4	6.0	9.0	2.2	4.4	-3.6
Cc1cc(C(=O)NCc2ccco2)c2ccccc2n1	-1.2	-9.7	0.5	-4.5	10.9	-1.4
COc1cccc(C2C(C(=O)c3cccs3)=C(O)C(=O)N2c2cc(C)on2)c1 (stereo not drawn)	0.2	6.6	0.9	-1.8	-0.1	5.4
CC(=O)Nc1ccc(NC(=S)NC(=O)/C=C/c2ccc(Cl)cc2)cc1	0.5	2.1	-3.4	-0.3	-0.5	-0.1
COP(=O)(O)CCOCCC(CC(C)C)NC(=O)OCc1ccccc1 (stereo not drawn)	0.0	.	2.7	.	.	.
CC(=O)CC[C@@H]1CC[C@]2(CCCN(S(=O)(=O)c3ccccc3)C2)O1	0.1	.	2.9	.	.	.
O=C(O)c1cc(O)c2c(c1)[C@@H]([C@H]1c3cc(C(=O)O)cc(O)c3C(=O)c3c(O[C@@H]4O[C@H](CO)[C@@H](O)[C@H](O)[C@H]4O)cccc31)c1cccc(O[C@@H]3O[C@H](CO)[C@@H](O)[C@H](O)[C@H]3O)c1C2=O	.	91.3*	.	.	.	.
CCc1nnc(NC(=O)CSc2nc(C3CCCCC3)nc3ccccc23)s1	0.8	0.6	6.9	0.2	-1.0	15.6*
N=c1oc2ccc(Br)cc2cc1C(=O)NCc1ccc(F)cc1	0.4	0.2	-3.2	1.6	-2.4	-1.7
